The values that follow come from PubChem BioAssay (Tox21).

Experiment [1] can be described thus: qHTS assay for small molecule agonists of the p53 signaling pathway (AID 651631; calls by dose curve; further: nearly all actives have a fitted effect of over 15% in size; further: potency means the concentration at half of the fitted maximal effect). An outline of the steps:
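Read-out is beta-lactamase FRET fluorescence measured 2 h after substrate addition at room temperature, in HCT-116 cells with a p53 response element-driven reporter exposed to compounds for 16 h at 37 °C.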
Background: qHTS replaces the single test concentration by a dilution series.

Experiment [2] can be described thus: qHTS assay for small molecules that induce genotoxicity in human embryonic kidney cells expressing luciferase-tagged ATAD5 (AID 651632). Further: nearly all actives have a fitted effect of over 15% in size. Further: potency means the concentration at half of the fitted maximal effect. An outline of the steps: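 Luminescence read-out: after 16 hr compound exposure at 37C, ATAD5-luciferase HEK293T cells received Amplite, 30 min RT, then CCD imaging. A rise in signal marks genotoxic stress.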
A short description of experiment [3]: qHTS assay for small molecule agonists of the p53 signaling pathway - cell viability (AID 651633; calls by dose curve;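 further: p53RE-bla HCT reporter cells with a stable beta-lactamase p53 reporter; series mostly up to about 83 µM; nearly all actives have a fitted effect of over 30% in size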). In short, it runs like this: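 p53RE-bla cells, seeded at 4,000 per well and rested 5 h at 37 C/5% CO2, received compounds in DMSO for 16 h at 37 C. CellTiter-Glo was then added, and luminescence was read after 30 min at room temperature to gauge cytotoxicity.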

Experiment [4] in a line: qHTS assay for small molecules that induce genotoxicity in human embryonic kidney cells expressing luciferase-tagged ATAD5 - cell viability (AID 651634; calls by dose curve; further: nearly all actives have a fitted effect of over 25% in size; further: potency means the concentration at half of the fitted maximal effect). In short, it runs like this:
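HEK293T ATAD5-luc cells, 2,000/well; compound 15.5 hr, 37C/5% CO2; CellTiter-Fluor 30 min, 37C; fluorescence read.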

A short description of experiment [5]: qHTS assay for small molecule disruptors of the mitochondrial membrane potential - cell viability (AID 720634; calls by dose curve;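 further: human HepG2 liver cancer cells; series mostly up to about 83 µM; nearly all actives have a fitted effect of over 20% in size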). An outline of the steps:
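Luminescence from CellTiter-Glo (ATP content) gave viability in HepG2 cells, read in the same wells as the MMP dye assay after 1 hr compound exposure at 37 C.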

Experiment [6] in a line: qHTS assay for small molecule disruptors of the mitochondrial membrane potential (AID 720635). Further: potency means the concentration at half of the fitted maximal effect. An outline of the steps:
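HepG2 cells (2,000/well) attached overnight at 37C, then took compound for 1 hr at 37C, 5% CO2. Mito-MPS dye was added for 30 min; fluorescence was read at 490/535 nm (monomers) and 540/590 nm (aggregates).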

Experiment [7] can be described thus: qHTS assay to test for compound auto fluorescence at 590 nm (red) in HepG2 cells (AID 720674). An outline of the steps:
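Rose Bengal sodium served as the red fluorophore standard. HepG2 monolayers (overnight attachment, MEM with 10% FBS) were exposed to test compounds for 1 hr at 37 C and read at Ex 540/Em 590 nm.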

The nature of experiment [8]: qHTS assay to test for compound auto fluorescence at 535 nm (green) in HepG2 cells (AID 720675).
Experiment [9] is described as follows: qHTS assay to test for compound auto fluorescence at 460 nm (blue) in HEK293 cells (AID 720678). In short, it runs like this: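 Blue read-out at excitation 405 nm and emission 460 nm follows overnight compound exposure of HEK293 cells at 37C in 5% CO2. Activity is given as auto fluorescence equivalency to triamterene.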
Experiment [10] can be described thus: qHTS assay to test for compound auto fluorescence at 590 nm (red) in HEK293 cells (AID 720679). An outline of the steps: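 Red channel, Ex/Em 540/590nm; signal expressed as equivalency to Rose Bengal sodium. HEK293, 2,000 cells/well, 10% dialyzed FBS; 23 nL compound pinned after 4-5 hr attachment; overnight 37C/5% CO2 before reading.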
Experiment [11] is described as follows: qHTS assay to test for compound auto fluorescence at 460 nm (blue) in HEK293 cell free culture (AID 720681). In short, it runs like this:
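Test compounds were pinned into cell-free culture medium (DMEM with 10% FBS) and fluorescence was read directly at Ex/Em 405/460 nm. Signals were expressed as fluorescence equivalents of triamterene, with DMSO vehicle as control.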

A short description of experiment [12]: qHTS assay to test for compound auto fluorescence at 535 nm (green) in HEK293 cell free culture (AID 720682). An outline of the steps: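 Fluorescein serves as the green reference fluorophore; each compound's intrinsic emission at 535 nm (excitation 485 nm) is reported as an equivalent amount of that dye, measured in serum-containing DMEM without cells.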
A short description of experiment [13]: qHTS assay to test for compound auto fluorescence at 590 nm (red) in HEK293 cell free culture (AID 720683). In short, it runs like this: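 Tox21 10K library compounds were pinned into cell-free DMEM with 10% FBS and fluorescence was read at excitation 540 nm. Activity is expressed as Rose Bengal sodium equivalency.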
The nature of experiment [14]: qHTS assay to test for compound auto fluorescence at 590 nm (red) in HepG2 cell free culture (AID 720684). In short, it runs like this: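 Ex 540 / Em 590 nm read of compound in cell-free MEM (10% FBS). Rose Bengal sodium reference.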
Experiment [15] in a line: qHTS assay to test for compound auto fluorescence at 460 nm (blue) in HepG2 cell free culture (AID 720685). An outline of the steps:
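Cell-free plates of MEM plus 10% FBS received 23 nL compound or DMSO vehicle; blue-channel (405/460 nm) intensity scored against triamterene as reference fluorophore.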

Experiment [16] in a line: qHTS assay to test for compound auto fluorescence at 535 nm (green) in HepG2 cell free culture (AID 720686).
A short description of experiment [17]: qHTS assay to test for compound auto fluorescence at 460 nm (blue) in HepG2 cells (AID 720687). An outline of the steps: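 Cells (2,000/well in MEM with 10% FBS) attached overnight at 37 C, then were exposed to compound or DMSO for 1 hr at 37 C, 5% CO2. Fluorescence read at Ex/Em 405/460 nm, expressed as triamterene-equivalent signal.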
Experiment [18] can be described thus: qHTS assay to test for compound auto fluorescence at 535 nm (green) in HEK293 cells (AID 720680).
Experiment [19] addresses Glucocorticoid receptor (Homo sapiens) (UniProt P04150). Kind of experiment: qHTS assay to identify small molecule antagonists of the glucocorticoid receptor (GR) signaling pathway (AID 720692; active means well fitted inhibition curve with a large enough effect in the signal ratio in the repeat runs, not every such curve was filed as active; the % refers to the signal ratio). An outline of the steps:
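Read-out: beta-lactamase FRET substrate fluorescence, 2 h at room temperature, in HeLa cells stably carrying a GRE-driven bla reporter. Compounds were co-incubated with 5 nM dexamethasone agonist (final) for 18 h at 37 C.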

The target is the same in experiment [20]. The experiment can be described thus: qHTS assay to identify small molecule agonists of the glucocorticoid receptor (GR) signaling pathway (AID 720691; active means well fitted activation curve with a large enough effect in the signal ratio in the repeat runs, not every such curve was filed as active; the % refers to the signal ratio). In short, it runs like this: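 HeLa GR-bla reporter line; cells pre-incubated 4 h, compound in DMSO 18 h at 37 C; LiveBLAzer B/G FRET substrate 2 h RT; fluorescence intensity read-out.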

A number with no mark means an inactive call. Records with an inconclusive call do not appear. Active and inactive are the calls of the source. Unless noted, the call rests on the fitted dose curve; in most records, active means well fitted curve in the direction sought with a large enough effect in the repeat runs; inconclusive means weak or mixed curves; inactive means no such curve, though single readings can be large; an effect the other way counts as inactive or inconclusive.
On the % scale 0 is the no-effect control and ±100 the full control effect.

Sequence of Glucocorticoid receptor (Homo sapiens) (P04150 whole entry, looked up): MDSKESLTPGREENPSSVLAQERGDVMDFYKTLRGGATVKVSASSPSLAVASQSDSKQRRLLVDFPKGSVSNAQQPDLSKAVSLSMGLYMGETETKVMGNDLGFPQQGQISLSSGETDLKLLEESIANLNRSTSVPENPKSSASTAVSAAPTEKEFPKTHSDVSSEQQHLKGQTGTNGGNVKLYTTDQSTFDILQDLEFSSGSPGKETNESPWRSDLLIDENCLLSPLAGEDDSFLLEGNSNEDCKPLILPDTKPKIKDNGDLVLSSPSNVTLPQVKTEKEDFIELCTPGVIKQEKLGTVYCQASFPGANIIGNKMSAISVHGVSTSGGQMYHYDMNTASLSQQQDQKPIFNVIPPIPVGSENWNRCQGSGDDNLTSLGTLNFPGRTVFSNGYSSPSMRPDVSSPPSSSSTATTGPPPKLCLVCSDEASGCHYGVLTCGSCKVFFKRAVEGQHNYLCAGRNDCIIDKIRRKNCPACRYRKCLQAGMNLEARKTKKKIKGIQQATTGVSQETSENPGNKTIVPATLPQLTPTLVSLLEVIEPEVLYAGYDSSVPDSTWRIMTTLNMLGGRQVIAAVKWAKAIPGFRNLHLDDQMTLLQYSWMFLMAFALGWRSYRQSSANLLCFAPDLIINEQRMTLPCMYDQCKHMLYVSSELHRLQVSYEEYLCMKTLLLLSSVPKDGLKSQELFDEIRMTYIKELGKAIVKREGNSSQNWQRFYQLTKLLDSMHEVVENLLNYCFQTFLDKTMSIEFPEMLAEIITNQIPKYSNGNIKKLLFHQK

Turning to `OCc1c2ccccc2cc2ccccc12`, the Potency result in experiment [1], in experiment [2], in experiment [3], in [4] and in [5] was “inactive” each time. For the same molecule, the Potency in experiment [6] was 30.7 µM (active). Further, the outcome in experiment [7], in experiment [8], in experiment [9], in [10], in experiment [11] and in [12] was inactive. Further, the call in experiment [13], in [14], in experiment [15], in experiment [16] and in experiment [17] was inactive.
Consider `NCCC(O)(P(=O)(O)O)P(=O)(O)O`, for which the Potency entry in [1], in experiment [2], in experiment [3], in [4], in [5] and in experiment [6] was “inactive” throughout. The Potency entry in experiment [19] was “inactive”. Further, the call in experiment [8], in [9], in [10], in experiment [18], in [11] and in experiment [12] was inactive. The outcome in experiment [13], in experiment [14], in [15], in experiment [16] and in experiment [17] was inactive.
For the molecule `CC(C)C(=O)OCC(C)(C)C(O)C(C)C` (stereo not given), the Potency entry in experiment [1], in [2], in experiment [3], in experiment [4], in [5] and in [6] was “inactive” in each case. The call in experiment [7], in experiment [8], in [9], in experiment [10], in experiment [18] and in experiment [11] was inactive. Also, the outcome in experiment [12], in [13], in experiment [14], in experiment [15], in [16] and in experiment [17] was inactive.
`CCCCc1ccc2nc(NC(=O)OC)[nH]c2c1`: the Potency in [1] was 50.7 nM (active); in [2], 804 nM (active); in experiment [4], 90.2 nM (active); in [6], 0.254 µM (active). For the same molecule, the Potency entry in experiment [3] and in [5] was “inactive” throughout. Further, the fluorescence, relative to Rose Bengal in experiment [7] is -0.46% [at 18.6 µM]. For the same molecule, the fluorescence, % of fluorescein control was 0.0726% [at 18.6 µM] in [8] and -0.0094% [at 18.6 µM] in [16]. For the same molecule, in experiment [9], the fluorescence, % of triamterene was -0.014% [at 18.6 µM]. For the same molecule, the fluorescence, % of fluorescent control in experiment [10] was 0.021% [at 18.6 µM]; in experiment [11] it was -0.0022% [at 18.6 µM]; in [13] it was 0.113% [at 18.6 µM]; in [15], -0.0558% [at 18.6 µM]; in experiment [17], -0.0106% [at 18.6 µM]. In experiment [18], the fluorescence, % of fluorescein was -0.231% [at 18.6 µM]. The activity change in [12] was 0.0865% [at 18.6 µM]. For the same molecule, the fluorescence, % of Rose Bengal in experiment [14] was 0.0227% [at 18.6 µM].
Turning to `Cc1ccc(C=O)s1`, the Potency result in experiment [1], in [2], in experiment [3], in experiment [4], in experiment [5] and in experiment [6] was “inactive” throughout. Further, the molecule was called inactive in [7], in [8], in experiment [9], in experiment [18], in experiment [11] and in experiment [12]. Besides, the result in experiment [13], in experiment [14], in experiment [15] and in experiment [16] was inactive.
Regarding `CCc1nnc(NS(=O)(=O)c2ccc(N)cc2)s1`, the Potency result in experiment [1], in [2], in experiment [3], in [4] and in experiment [5] was “inactive” throughout. The call in [7], in experiment [8], in [9], in [10], in experiment [11] and in [12] was inactive. The outcome in [13], in experiment [15], in experiment [16] and in experiment [17] was inactive.
With `Cc1ccc([N+](=O)[O-])cc1Cl`, the Potency entry in experiment [1], in experiment [2], in [3], in experiment [4], in experiment [5] and in experiment [20] was “inactive” throughout. In addition, the Potency result in [19] is “inactive”. For the same molecule, the molecule was classed as inactive in experiment [7], in experiment [8], in experiment [9], in [10], in experiment [18] and in experiment [11]. The result in experiment [12], in experiment [13], in experiment [14], in experiment [15] and in experiment [16] was inactive.
